Measurements reported in PubChem BioAssay AID2642 (Johns Hopkins Ion Channel Center, 2010).
About 3,900 (1.3%) of roughly 310,000 compounds were called active. The sample holds actives, similar compounds and a random draw of the others, so the mix is not that of the screen.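 Rule for the calls: active = compounds whose thallium flux B-score, printed positive for inhibition, exceeds three library SD while starting fluorescence stays within three; inactive = the rest.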

Each compound was assayed against Potassium voltage-gated channel subfamily KQT member 1 (Homo sapiens) (UniProt P51787) (assay: KCNQ1 potassium current blockers – cell-based, thallium flux, high-throughput, primary screen (AID 2642;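 note: channel opened by potassium depolarization with thallium stimulus after 20 min compound exposure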)). Conditions: CHO-K1 KCNQ1, FluxOR thallium flux fluorescence, at 10 µM; active compounds read high.
Chain of Potassium voltage-gated channel subfamily KQT member 1 (Homo sapiens) (P51787 whole entry, looked up): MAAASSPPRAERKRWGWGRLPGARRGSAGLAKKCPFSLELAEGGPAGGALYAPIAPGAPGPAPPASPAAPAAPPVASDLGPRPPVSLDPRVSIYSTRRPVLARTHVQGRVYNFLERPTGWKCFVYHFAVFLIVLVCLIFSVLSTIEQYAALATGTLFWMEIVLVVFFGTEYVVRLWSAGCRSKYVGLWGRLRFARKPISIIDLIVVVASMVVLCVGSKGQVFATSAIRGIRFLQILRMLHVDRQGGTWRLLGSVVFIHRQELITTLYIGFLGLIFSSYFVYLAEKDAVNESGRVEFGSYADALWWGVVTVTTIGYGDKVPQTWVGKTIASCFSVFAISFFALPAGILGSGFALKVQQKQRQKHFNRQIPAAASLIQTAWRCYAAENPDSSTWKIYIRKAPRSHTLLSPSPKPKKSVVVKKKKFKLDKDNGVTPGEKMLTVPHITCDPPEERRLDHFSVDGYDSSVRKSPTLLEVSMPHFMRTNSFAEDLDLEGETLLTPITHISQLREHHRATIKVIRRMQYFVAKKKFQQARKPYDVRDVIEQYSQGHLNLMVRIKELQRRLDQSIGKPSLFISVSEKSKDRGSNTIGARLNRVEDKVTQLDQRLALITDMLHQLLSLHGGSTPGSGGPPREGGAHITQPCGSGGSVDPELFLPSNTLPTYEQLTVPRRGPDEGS

Compound | B-score
CN(C)S(=O)(=O)c1cccc(NC(=O)COC(=O)C2(c3ccccc3F)CCCC2)c1 | inactive
Cc1cc(C)c(NC(=O)c2oc3ccccc3c2COc2ccccc2)c(C)c1 | 10 (active)
O=C1c2ccccc2C(=O)N1c1cccc2ccccc12 | inactive
COc1cc(CN2CCNC(=O)C2CC(=O)NCCc2ncccc2C)cc(OC)c1 (stereo not given) | inactive
Cc1ccc(OC(=O)c2cncc(Br)c2)c(C)c1 | inactive
Cc1ccccc1-n1cc(CNC(=O)C2CCC(=O)N(C3CC3)C2)cn1 (stereo not given) | inactive
CC(=N\NC(=O)c1cc(Br)ccc1O)/C(=N/O)C(=O)Nc1ccccc1 | 9 (active)
COc1ccccc1N(C)S(=O)(=O)c1ccc(Cl)c(C(=O)Nc2ccncc2)c1 | inactive
C=CCn1c(SCC(N)=O)nnc1-c1cc2c(s1)CCC(CC)C2 (stereo not given) | inactive
COc1cccc(/C=N/Nc2ncc(C(F)(F)F)cc2Cl)c1O | inactive
COc1cc(CC(=O)Nc2nc(-c3ccc(F)c(F)c3)cs2)cc(OC)c1OC | inactive
O=C(Nc1cccc(Br)c1)c1ccc2snnc2c1 | inactive
O=S(=O)(Nc1ccccc1Br)c1cccs1 | inactive
COc1ccc2[nH]c3c(=O)n(Cc4ccco4)cnc3c2c1 | inactive
Cc1ccc2c(c1)N(CC(=O)NCC1CCCO1)C(=O)CO2 (stereo not given) | inactive
COCCn1cnc2c1c(=O)n(Cc1ccc(Br)cc1)c(=O)n2Cc1ccccc1 | inactive
CCCCN1C(=O)c2ccc(C(=O)Nc3ccc(S(=O)(=O)N(C)C)cc3)cc2C1=O | inactive
CC(C)(C)OC(=O)N/N=C/c1cn(-c2ccccc2)nc1-c1cccnc1 | inactive
CCOC(=O)C1CCc2nc3ccccc3c(=O)n21 (stereo not given) | inactive
CCCCS(=O)c1snnc1C (stereo not given) | inactive
Cc1c(NS(=O)(=O)c2ccc(NC3CCCC3)c([N+](=O)[O-])c2)c(=O)n(-c2ccccc2)n1C | inactive
c1ccc(-c2ccc3c(c2)NC(C2Nc4cc(-c5ccccc5)ccc4O2)O3)cc1 (stereo not given) | inactive
O=S(=O)(NCc1ccc(Cl)cc1Cl)c1cccs1 | inactive
O=S(=O)(c1cccc2nonc12)N1CCN(c2cccc(Cl)c2)CC1 | inactive
CCc1ccccc1NC(=O)c1ccc2snnc2c1 | inactive
CC1CCC(N2CC(=O)N(Cc3ccc4c(c3)OCO4)C(c3ccc(F)cc3)C2=O)CC1 (stereo not given) | 6 (active)
Cc1cc(C(C)(C)C)oc1C(=O)N(CC(=O)NC1CCCC1)Cc1ccc(Cl)cc1 | inactive

Compound | B-score
CC(=O)N1CCCc2cc(S(=O)(=O)N3CCCC(C(=O)N4CCN(c5cccc(Cl)c5)CC4)C3)ccc21 (stereo not given) | 8 (active)
COc1ccc(NC(=O)C(CC(C)C)NC(=O)C2CCC(C)CC2)cc1 (stereo not given) | inactive
COc1cc(NC(=O)c2ccccc2NS(=O)(=O)c2ccc(Cl)s2)cc(OC)c1 | 8 (active)
CCC(=O)NC(Nc1nc2ccc(C)cc2s1)(C(=O)OC)C(F)(F)F (stereo not given) | inactive
S=C(NCCCc1ccccc1)Nc1ccc(Br)cc1 | 7 (active)
COc1ccc(-c2csc3ncnc(N4CCN(S(=O)(=O)c5ccccc5C#N)CC4)c23)cc1 | inactive
CC(=O)Nc1cccc(NC(=O)c2ccc3c(c2)CCN3S(C)(=O)=O)c1 | inactive
Cc1cccc(CNS(=O)(=O)c2ccc(-c3cnc(C4CC4)o3)cc2)c1 | inactive
O=C1CCCN1CCCNC(=S)Nc1ccc(F)c(Cl)c1 | 7 (active)
S=C(NCc1ccc(Cl)cc1)NC12CC3CC(CC(C3)C1)C2 | 11 (active)
Cc1ccccc1NC(=O)NCc1ccco1 | inactive
CC(=O)N/N=C(\C)c1ccc(Br)cc1Br | inactive
c1ccc2sc(NN=C3CCCC3)nc2c1 | inactive
COc1ccccc1C(=O)NC(=S)NC12CC3CC(CC(C3)C1)C2 | inactive
Cc1nnc(SC(C(=O)c2ccccc2)c2ccccc2)[nH]c1=O (stereo not given) | inactive
N=c1c2c(-c3ccccc3)c(-c3ccccc3)n(Cc3ccccc3)c2ncn1CCCO | 10 (active)
C/C(=N\NC(=S)NC1CCCCC1)c1ccc(C)o1 | inactive
CCOC(=O)CN(C(=O)COc1nc(C)cc(C)c1C#N)c1ccc(Cl)cc1 | inactive
COc1ccc(C2CC(c3cccs3)=NN2c2ccc(F)cc2)cc1OC (stereo not given) | inactive
Cc1ccc(CNC(=O)CSc2nnc3c(n2)[nH]c2ccc(F)cc23)cc1 | inactive
COc1ccc(S(=O)(=O)N2CCOCC2)cc1NC(=O)COc1ccccc1 | inactive
C=CS(=O)c1sc(Cl)c(N2CCOCC2)c1[N+](=O)[O-] (stereo not given) | 7 (active)
CC(C)(C)C(=O)N(Cc1ccccc1)c1ccccn1 | inactive
CCc1nnc(NC(=O)CSc2nnc(Cc3ccccc3)n2-c2ccc(OC)cc2)s1 | 11 (active)
N#Cc1c(-c2ccccc2)nc(SCc2ccc([N+](=O)[O-])cc2)[nH]c1=O | inactive
CC(=O)Oc1c(C(=O)c2nnc(C)o2)c(=O)n(Cc2ccccc2)c2ccccc12 | inactive
COc1cccc(CNCCc2c[nH]c3ccccc23)c1OCc1ccccc1F | 8 (active)

Compound | B-score
Cc1cc(C)cc(N(CC(=O)N2CC=C(c3ccccc3)CC2)S(=O)(=O)c2c(C)noc2C)c1 | 6 (active)
Cc1ccc(S(=O)(=O)N(C)C)cc1NC(=O)COC(=O)c1c(C)noc1C | inactive
Cc1ccc(C(=O)c2c(NC(=O)c3ccccc3)sc(C)c2C)cc1 | 6 (active)
CCCCCCCC[n+]1cccc(C(=O)N2c3c(nc(N)[nH]c3=O)NC(C)C2C)c1 (stereo not given) | inactive
C=CCSc1nc(N)cc(=O)[nH]1 | inactive
O=C1NC(=O)C(c2ccc(Cl)cc2)N1 (stereo not given) | inactive
COC(=O)c1ccc(NCC(=O)c2ccccc2)cc1 | inactive
COc1cccc(NC(=S)NCc2ccco2)c1 | inactive
Cc1c(Cl)cccc1NC(=O)[C@@]1(CC(=O)O)CC(/C=C/c2ccccc2)=NO1 | inactive
CC(=O)Nc1c2c(nn1-c1cccc(C)c1)CSC2 | inactive
CSc1ccccc1NC(=O)c1cc(C2CC2)on1 | inactive
C=CCOc1cccc(C2C(C(=O)c3ccc(C)o3)=C(O)C(=O)N2c2nnc(C)s2)c1 (stereo not given) | 11 (active)
COc1ccc(N2CC(C(=O)N[C@@H](C)C(=O)N3CCCCC3)CC2=O)cc1 (stereo not given in full) | inactive
COc1ccc(C2CC(=O)n3c(nc4ccccc43)S2)cc1OC (stereo not given) | inactive
CCOC(=O)CSC1=C(C#N)C(c2sccc2C)CC(=O)N1 (stereo not given) | inactive
CCCCSc1nc2ccccc2[nH]1 | inactive
COc1ccccc1N1CCN(C(=O)c2cn(-c3ccccc3)nc2-c2cccnc2)CC1 | inactive
CCCCCCCCCCOC(=O)Cn1c(COc2ccc(C)cc2)[n+](C)c2ccccc21 | inactive
N#Cc1cccc(Nc2c3c(nc4ccccc24)CCCC3)c1 | inactive
Cc1nn(CC(=O)NCCc2ccccc2)c(=O)c2cc3occc3n12 | inactive
Cc1cc(C)cc(NC(=S)NCc2ccc(F)cc2)c1 | inactive
O=C(CCl)Nc1ccc(Sc2ccc(NC(=O)CCl)cc2)cc1 | inactive
CC1CCC(NC(=O)C2c3ccccc3C(=O)N2Cc2ccc3c(c2)OCO3)CC1 (stereo not given) | inactive
O=C(O)c1ccccc1NC(=O)c1ccccc1-c1ccccc1C(=O)O | inactive
COc1cc(/C=C(\C#N)c2nc3c(s2)CC(C)CC3)ccc1O (stereo not given) | inactive
CCOC(=O)COn1c(=O)c(-c2ccc(OCC)cc2)[n+]([O-])c2ccccc21 | inactive
Cc1ccc(C(=O)c2c(NC(=O)c3ccncc3)sc3c2CCCC3)cc1 | inactive

Compound | B-score
CC(=O)Nc1ccc(C(=O)N(C2=NC(C)CS2)c2ccc(Cl)cc2)cc1 (stereo not given) | inactive
Cc1ccc(C)c(N2CCN(S(=O)(=O)c3c(C)[nH]c(C)c3C(=O)N3CCCC3)CC2)c1 | inactive
CCCC(NS(=O)(=O)c1ccc(OC)cc1)C(=O)O (stereo not given) | inactive
Cc1ccccc1Cn1c2ccccc2c2cnn(CC(=O)NCc3ccco3)c(=O)c21 | inactive
CNC(=S)N1N=C(c2ccccc2)CC1c1ccc(Br)cc1 (stereo not given) | inactive
CC(C)(C)n1nnnc1C(c1cccs1)N(Cc1cccnc1)CC1CCCO1 (stereo not given) | inactive
CC(OC(=O)CN1C(=O)COc2ccccc21)C(=O)NCc1ccc(F)cc1 (stereo not given) | inactive
COc1ccc2c3c(c(=O)oc2c1OCC(=O)C(C)(C)C)CCCC3 | inactive
O=C1CCc2cc(S(=O)(=O)N3CCC(C(=O)NCc4ccccc4Cl)CC3)ccc2N1 | 8 (active)
CCOC(=O)C(C)n1cnc2scc(-c3ccc(C)c(C)c3)c2c1=O (stereo not given) | 6 (active)
CCOC(=O)c1cnc(COc2ccccc2Cl)[nH]c1=O | inactive
COc1ccccc1Cn1c(C)nnc1-c1cnn(C)c1N | inactive
CN(C)C(=O)c1ccc(NC(=O)c2ccccc2-c2ccccc2)cc1 | inactive
CCOC(=O)C1CCN(C(=O)C2(NC(=O)Nc3cccc(F)c3)CCCCC2)CC1 | inactive
O=C(OCC(=O)N(CCc1ccccc1)Cc1ccccc1)c1ccccc1[N+](=O)[O-] | 6 (active)
Cc1noc(/C=C/c2ccco2)c1S(=O)(=O)N1CCC(C(=O)N2CCc3ccccc32)CC1 | inactive
COc1ccc(C2=NOC(Cn3nc(C(=O)NCc4ccc5c(c4)OCO5)cc3-c3ccccc3)C2)cc1 (stereo not given) | inactive
CCCc1nc(NCc2ccc3c(c2)OCO3)c2nnn(Cc3ccccc3Cl)c2n1 | inactive
O=C(NC(Nc1nc2ccc([N+](=O)[O-])cc2s1)(C(F)(F)F)C(F)(F)F)c1ccccc1 | 8 (active)
C=CCc1c(C)nc2cc(-c3ccccc3)[nH]n2c1=O | inactive
CC(=O)Nc1ccc(NC(=O)c2ccc3c(c2)C(=O)N(c2ccccc2C)C3=O)cc1 | inactive
CN(c1cccc(NC(=O)Nc2ccc(Cl)cc2)c1)S(C)(=O)=O | 10 (active)
CCCCNCc1ccc(SC)cc1 | inactive
O=C(NCCN1CCOCC1)c1ccc(/C=C2\Sc3ccccc3N(Cc3ccc(F)cc3)C2=O)cc1 | 10 (active)
